Among the data in paper PMC7862700, “An all-to-all approach to the identification of sequence-specific readers for epigenetic DNA modifications on cytosine” are binding signal values, retold here.

What all share (assay): DAPPL (digital affinity profiling via proximity ligation, sequencing); 10 mM Tris-HCl pH 7.5, 50 mM NaCl, 1 mM DTT, 4% glycerol, room temperature, 30 min; GST-TFs on glutathione beads, 16-mer random dsDNA library, 0.1% formaldehyde crosslink after washing; high values mean tight binding
One experiment deals with T1, FLI1 (Homo sapiens, UniProt Q01543 1-452).
T1 sequence: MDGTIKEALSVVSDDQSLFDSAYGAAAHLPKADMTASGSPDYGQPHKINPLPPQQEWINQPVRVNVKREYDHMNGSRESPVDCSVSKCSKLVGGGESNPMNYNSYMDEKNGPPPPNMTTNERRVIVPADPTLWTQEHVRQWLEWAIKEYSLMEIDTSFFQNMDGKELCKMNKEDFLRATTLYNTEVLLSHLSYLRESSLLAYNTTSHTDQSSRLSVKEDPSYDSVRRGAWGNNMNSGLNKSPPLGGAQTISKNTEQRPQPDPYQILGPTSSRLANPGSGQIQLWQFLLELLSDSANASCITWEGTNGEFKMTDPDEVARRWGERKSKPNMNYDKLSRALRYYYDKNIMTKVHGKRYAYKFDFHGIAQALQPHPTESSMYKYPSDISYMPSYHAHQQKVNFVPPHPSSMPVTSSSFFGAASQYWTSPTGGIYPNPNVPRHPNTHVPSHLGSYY
The conditions noted are these: protein: recombinant; tags: N-terminal GST; dsDNA, one strand shown. Put shortly: (§1)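 Human transcription factors fused to GST were expressed in yeast, captured on glutathione beads, given DNA barcodes and pooled with a GST-only negative control. Pools were incubated with 200 nmole of a 16-mer random double-stranded DNA library in Tris/NaCl/DTT/glycerol buffer at room temperature for 30 min. They were then washed, crosslinked with 0.1% formaldehyde, proximity-ligated (BsaI/T4 ligase, 1 h, 37 °C), PCR-amplified and sequenced on an Illumina NextSeq500. Binding signal is each 6-mer's read frequency for a factor divided by its frequency for the GST control.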

For another experiment, the target named is ELF1 (Homo sapiens, UniProt P32519 1-619). The note with it: protein: recombinant; tags: N-terminal GST; dsDNA, one strand shown. Put shortly:
as §1

Another experiment has as its target T2, EHF (Homo sapiens, UniProt Q9NZC4 1-300).
T2 sequence: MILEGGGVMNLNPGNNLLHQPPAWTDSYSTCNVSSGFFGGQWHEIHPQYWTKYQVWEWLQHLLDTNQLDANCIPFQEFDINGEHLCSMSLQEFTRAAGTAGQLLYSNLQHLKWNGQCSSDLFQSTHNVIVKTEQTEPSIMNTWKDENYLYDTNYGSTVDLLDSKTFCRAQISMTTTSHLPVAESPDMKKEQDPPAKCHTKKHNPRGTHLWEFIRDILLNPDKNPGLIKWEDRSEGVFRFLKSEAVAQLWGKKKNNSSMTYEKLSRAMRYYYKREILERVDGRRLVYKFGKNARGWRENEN
The conditions noted are these: protein: recombinant; tags: N-terminal GST; dsDNA, one strand shown. Put shortly:
as §1

The target of another experiment is SPIB (Homo sapiens, UniProt Q01892 1-262). The conditions noted are these: protein: recombinant; tags: N-terminal GST; dsDNA, one strand shown. Put shortly: as §1
The target in the next experiment is T3, SPIC (Homo sapiens, UniProt Q8N5J4 1-248).
T3 sequence: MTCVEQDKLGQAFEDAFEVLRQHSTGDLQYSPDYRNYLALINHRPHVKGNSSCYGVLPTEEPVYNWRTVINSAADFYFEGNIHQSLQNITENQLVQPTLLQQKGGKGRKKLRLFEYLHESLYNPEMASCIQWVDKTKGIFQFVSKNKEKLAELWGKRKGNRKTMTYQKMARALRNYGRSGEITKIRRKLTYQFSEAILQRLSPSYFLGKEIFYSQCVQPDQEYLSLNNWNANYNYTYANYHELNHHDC
The conditions noted are these: protein: recombinant; tags: N-terminal GST; dsDNA, one strand shown. Put shortly:
as §1

Another experiment concerns the target ELF4 (Homo sapiens, UniProt Q99607 1-663). The conditions noted are these: protein: recombinant; tags: N-terminal GST; dsDNA, one strand shown. The gist of the method: as §1
The next experiment addresses T4, ELK4 (Homo sapiens, UniProt P28324-2 1-405).
T4 sequence: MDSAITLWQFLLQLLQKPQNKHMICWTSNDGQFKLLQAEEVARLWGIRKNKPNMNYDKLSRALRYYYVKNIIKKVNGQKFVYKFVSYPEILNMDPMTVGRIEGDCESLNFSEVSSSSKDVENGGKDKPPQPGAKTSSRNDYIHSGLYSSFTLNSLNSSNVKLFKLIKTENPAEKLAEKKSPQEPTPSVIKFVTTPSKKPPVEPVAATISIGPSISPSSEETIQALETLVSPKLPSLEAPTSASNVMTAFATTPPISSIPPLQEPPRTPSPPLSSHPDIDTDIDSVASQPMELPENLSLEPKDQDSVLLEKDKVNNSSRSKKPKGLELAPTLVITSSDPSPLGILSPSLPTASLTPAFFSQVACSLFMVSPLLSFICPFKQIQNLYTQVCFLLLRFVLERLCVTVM
The note with it: protein: recombinant; tags: N-terminal GST; dsDNA, one strand shown. Put shortly:
as §1

A further experiment concerns the target T5, ETV2 (Homo sapiens, UniProt O00321 1-342).
T5 sequence: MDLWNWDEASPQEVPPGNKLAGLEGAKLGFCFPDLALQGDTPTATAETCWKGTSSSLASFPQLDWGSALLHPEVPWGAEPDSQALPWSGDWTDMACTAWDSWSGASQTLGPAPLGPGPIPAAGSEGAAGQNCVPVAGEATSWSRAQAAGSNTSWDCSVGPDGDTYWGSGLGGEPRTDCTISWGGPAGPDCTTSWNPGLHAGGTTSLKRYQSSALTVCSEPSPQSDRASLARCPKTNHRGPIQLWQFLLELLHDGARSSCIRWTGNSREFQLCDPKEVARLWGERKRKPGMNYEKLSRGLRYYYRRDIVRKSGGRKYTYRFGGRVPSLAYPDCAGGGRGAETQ
The note with it: protein: recombinant; tags: N-terminal GST; dsDNA, one strand shown. The gist of the method: as §1

For a further experiment, the target named is T6, ERF (Homo sapiens, UniProt P50548 1-548).
T6 sequence: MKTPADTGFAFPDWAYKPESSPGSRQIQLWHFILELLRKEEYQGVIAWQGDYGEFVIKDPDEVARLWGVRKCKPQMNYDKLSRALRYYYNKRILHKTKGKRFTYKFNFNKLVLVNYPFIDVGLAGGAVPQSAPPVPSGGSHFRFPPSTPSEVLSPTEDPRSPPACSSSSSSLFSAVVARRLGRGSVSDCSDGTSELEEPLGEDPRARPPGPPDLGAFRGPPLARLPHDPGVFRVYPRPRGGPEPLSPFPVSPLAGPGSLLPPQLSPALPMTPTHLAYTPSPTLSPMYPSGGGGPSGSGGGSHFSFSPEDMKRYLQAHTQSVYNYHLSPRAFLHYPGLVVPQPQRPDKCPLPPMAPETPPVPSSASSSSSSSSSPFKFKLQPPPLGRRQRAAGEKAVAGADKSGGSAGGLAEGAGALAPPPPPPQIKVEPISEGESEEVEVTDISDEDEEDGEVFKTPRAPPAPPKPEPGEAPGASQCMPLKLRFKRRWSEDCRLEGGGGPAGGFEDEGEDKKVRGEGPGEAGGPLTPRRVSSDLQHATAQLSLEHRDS
The note with it: protein: recombinant; tags: N-terminal GST; dsDNA, one strand shown. Put shortly: as §1

For another experiment, the target named is T7, ETV7 (Homo sapiens, UniProt Q9Y603 1-341).
T7 sequence: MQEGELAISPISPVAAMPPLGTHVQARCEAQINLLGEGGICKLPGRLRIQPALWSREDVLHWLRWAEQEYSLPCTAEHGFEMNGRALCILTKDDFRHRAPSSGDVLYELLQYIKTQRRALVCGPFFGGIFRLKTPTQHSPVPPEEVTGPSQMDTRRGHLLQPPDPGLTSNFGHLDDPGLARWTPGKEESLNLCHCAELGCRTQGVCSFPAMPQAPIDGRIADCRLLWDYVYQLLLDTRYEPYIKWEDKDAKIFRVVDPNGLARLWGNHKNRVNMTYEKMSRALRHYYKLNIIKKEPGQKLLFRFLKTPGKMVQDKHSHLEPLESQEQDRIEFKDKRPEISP
The conditions noted are these: protein: recombinant; tags: N-terminal GST; dsDNA, one strand shown. The gist of the method: as §1

In the next experiment the target is ETV6 (Homo sapiens, UniProt P41212 1-452). The conditions noted are these: protein: recombinant; tags: N-terminal GST; dsDNA, one strand shown. Put shortly: as §1
The next experiment has as its target HSF1 (Homo sapiens, UniProt Q00613 1-529). The note with it: protein: recombinant; tags: N-terminal GST; chain copies: 3; dsDNA, one strand shown. Put shortly:
as §1

SPIB, sequence (Q01892 whole entry): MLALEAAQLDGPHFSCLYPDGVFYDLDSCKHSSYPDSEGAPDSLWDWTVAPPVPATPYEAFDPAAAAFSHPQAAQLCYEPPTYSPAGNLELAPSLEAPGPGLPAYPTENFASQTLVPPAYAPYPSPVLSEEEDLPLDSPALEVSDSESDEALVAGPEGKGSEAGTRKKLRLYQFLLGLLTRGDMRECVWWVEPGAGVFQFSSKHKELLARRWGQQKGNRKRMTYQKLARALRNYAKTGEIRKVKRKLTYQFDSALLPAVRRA
ELF4, sequence (Q99607 whole entry): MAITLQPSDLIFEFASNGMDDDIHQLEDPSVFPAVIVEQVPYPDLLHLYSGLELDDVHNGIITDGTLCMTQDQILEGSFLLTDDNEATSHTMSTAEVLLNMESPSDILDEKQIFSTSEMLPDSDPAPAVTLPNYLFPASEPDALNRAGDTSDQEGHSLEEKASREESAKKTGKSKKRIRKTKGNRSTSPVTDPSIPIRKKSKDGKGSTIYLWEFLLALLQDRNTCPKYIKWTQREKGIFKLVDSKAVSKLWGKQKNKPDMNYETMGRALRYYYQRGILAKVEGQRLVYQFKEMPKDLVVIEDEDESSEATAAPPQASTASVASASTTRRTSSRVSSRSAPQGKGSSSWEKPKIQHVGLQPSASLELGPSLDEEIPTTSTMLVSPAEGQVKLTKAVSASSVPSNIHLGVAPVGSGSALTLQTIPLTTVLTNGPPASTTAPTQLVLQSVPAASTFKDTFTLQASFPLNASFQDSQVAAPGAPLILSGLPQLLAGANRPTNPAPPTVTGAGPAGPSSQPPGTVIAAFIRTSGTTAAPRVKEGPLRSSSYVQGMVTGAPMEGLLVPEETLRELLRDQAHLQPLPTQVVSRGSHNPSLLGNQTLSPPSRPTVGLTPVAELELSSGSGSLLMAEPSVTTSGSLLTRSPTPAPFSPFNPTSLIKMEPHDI
ETV6, sequence (P41212 whole entry): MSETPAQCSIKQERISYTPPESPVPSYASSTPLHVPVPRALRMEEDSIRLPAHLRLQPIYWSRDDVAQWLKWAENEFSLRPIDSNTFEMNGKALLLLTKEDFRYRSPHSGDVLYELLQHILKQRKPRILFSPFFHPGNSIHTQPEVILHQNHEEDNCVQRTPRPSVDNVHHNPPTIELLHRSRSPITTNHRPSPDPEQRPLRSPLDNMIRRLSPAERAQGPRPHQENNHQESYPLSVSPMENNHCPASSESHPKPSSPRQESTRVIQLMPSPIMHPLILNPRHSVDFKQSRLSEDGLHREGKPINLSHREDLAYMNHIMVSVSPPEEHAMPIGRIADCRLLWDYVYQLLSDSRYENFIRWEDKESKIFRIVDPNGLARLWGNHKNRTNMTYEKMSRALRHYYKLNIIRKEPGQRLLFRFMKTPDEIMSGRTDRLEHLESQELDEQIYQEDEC
ELF1, sequence (P32519 whole entry): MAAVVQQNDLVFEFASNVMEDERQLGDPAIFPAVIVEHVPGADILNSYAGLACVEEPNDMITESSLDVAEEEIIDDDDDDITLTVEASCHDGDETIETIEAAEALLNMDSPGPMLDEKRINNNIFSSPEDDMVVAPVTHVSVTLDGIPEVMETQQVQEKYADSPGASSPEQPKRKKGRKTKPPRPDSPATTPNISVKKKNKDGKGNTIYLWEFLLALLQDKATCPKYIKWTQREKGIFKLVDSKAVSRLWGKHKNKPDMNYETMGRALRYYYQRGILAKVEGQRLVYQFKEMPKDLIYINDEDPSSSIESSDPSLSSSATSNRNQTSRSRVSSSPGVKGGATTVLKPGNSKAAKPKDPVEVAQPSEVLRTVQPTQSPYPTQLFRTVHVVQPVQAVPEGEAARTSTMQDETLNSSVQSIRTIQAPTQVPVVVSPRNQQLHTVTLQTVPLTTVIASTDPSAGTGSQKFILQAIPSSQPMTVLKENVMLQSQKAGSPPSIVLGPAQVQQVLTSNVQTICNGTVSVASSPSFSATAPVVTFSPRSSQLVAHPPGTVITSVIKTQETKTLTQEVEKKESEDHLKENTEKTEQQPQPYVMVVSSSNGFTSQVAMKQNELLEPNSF
HSF1, sequence (Q00613 whole entry): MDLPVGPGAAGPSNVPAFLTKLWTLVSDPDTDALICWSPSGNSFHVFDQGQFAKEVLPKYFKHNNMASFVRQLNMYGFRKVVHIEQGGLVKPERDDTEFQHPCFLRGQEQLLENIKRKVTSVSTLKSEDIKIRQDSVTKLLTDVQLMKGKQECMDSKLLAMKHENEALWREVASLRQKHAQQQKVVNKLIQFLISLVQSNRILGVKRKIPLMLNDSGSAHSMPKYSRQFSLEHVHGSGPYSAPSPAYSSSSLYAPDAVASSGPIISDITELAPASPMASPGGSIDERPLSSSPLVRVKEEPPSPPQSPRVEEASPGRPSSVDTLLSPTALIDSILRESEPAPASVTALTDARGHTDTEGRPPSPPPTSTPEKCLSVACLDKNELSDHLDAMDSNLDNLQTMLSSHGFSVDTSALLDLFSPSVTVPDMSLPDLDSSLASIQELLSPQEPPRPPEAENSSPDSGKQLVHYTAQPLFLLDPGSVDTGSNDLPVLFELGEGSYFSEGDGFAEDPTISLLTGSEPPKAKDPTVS

As to TAGTTG, the binding signal with FLI1 was 1.04 fold enrichment (6-mer frequency, TF over GST control); with ELF1, 1.01 fold enrichment (6-mer frequency, TF over GST control); with EHF, 1.01 fold enrichment (6-mer frequency, TF over GST control); with SPIB, 1.02 fold enrichment (6-mer frequency, TF over GST control); in the experiment with SPIC, 1 fold enrichment (6-mer frequency, TF over GST control); with ELF4, 1.01 fold enrichment (6-mer frequency, TF over GST control). Besides, the binding signal in the experiment with ELK4 was 1.18 fold enrichment (6-mer frequency, TF over GST control); with ETV2 it was 1.01 fold enrichment (6-mer frequency, TF over GST control); with ERF it was 1.07 fold enrichment (6-mer frequency, TF over GST control); with ETV7, 1.02 fold enrichment (6-mer frequency, TF over GST control); in the experiment with ETV6, 1.01 fold enrichment (6-mer frequency, TF over GST control).
On to TAAGTC, for which the binding signal with FLI1 is 1 fold enrichment (6-mer frequency, TF over GST control); with HSF1, 1.21 fold enrichment (6-mer frequency, TF over GST control).
